What was measured:
[1] = target: T1, Aspartate--tRNA(Asp/Asn) ligase (Mycobacterium tuberculosis (strain ATCC 25618 / H37Rv)) (UniProt P9WFW3); assay: Assay for Asp RNA synthetase-1 from Mycobacterium tuberculosis; type: functional; parameters: scale not given: direction of the effect not stated beside the values; conditions: 30 µM; note: in the data most compounds retested in dose-response had high values
T1 sequence (whole entry): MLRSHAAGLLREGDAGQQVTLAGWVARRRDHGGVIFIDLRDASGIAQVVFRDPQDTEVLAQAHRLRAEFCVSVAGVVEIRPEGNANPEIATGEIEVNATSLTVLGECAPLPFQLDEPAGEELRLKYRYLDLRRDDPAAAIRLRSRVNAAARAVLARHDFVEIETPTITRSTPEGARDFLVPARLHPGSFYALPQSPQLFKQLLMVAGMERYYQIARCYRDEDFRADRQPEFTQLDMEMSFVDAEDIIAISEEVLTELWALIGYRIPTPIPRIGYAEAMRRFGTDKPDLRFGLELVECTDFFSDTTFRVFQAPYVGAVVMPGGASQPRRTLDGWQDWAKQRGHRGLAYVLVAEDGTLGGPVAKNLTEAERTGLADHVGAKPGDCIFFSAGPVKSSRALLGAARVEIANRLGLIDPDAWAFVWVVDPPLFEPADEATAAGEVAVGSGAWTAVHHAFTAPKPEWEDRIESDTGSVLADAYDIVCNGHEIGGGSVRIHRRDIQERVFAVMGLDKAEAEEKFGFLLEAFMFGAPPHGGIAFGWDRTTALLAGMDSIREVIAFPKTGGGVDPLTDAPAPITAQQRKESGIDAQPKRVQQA

[2] = target: Shiga toxin 2 (Escherichia coli O157:H7) (UniProt P09385+P09386); assay: E. coli 0.157:H7 Shiga Toxin SOP - stx2 screening assay; type: functional; parameters: scale not given: direction of the effect not stated beside the values; conditions: 30 µM

| SMILES | Percent Effect [1] [%] | Percent Effect [2] [%] |
| --- | --- | --- |
| CCc1nc(C2CCCN(C(=O)c3ccc(OC(C)C)nc3)C2)no1 (configuration not stated) | -1.24 | 17.3 |
| Cc1ccc2c(ccn2CC(=O)NC[C@@H]2CCCN3CCCC[C@H]23)c1 | 2.12 | -7.12 |
| Cc1cnn(C2CCCN(C(=O)c3cn4cccnc4n3)C2)c1 (configuration not stated) | -0.409 | 8.96 |
| O=C(c1cnc(C2CC2)s1)N1CCCC(n2cccn2)C1 (configuration not stated) | -2.52 | 24.9 |
| CCn1ncc(CN2CCc3c(nc(-c4cccnc4)[nH]c3=O)C2)c1C | -5.25 | -14.2 |
| Cc1cccc(C2(C(=O)NCCCn3cccn3)CC2)c1 | -9.29 | -5.42 |
| c1ccc2cc(OCCN3CCOC(Cn4cncn4)C3)ccc2c1 (configuration not stated) | -2.92 | -29.2 |
| CCN(CC)Cc1ccc(C(=O)N2CCN(CC(C)O)CC2)cc1 (configuration not stated) | 0.607 | 8.97 |
| Cc1cc(C)n(C2CCCN(C(=O)CCNS(C)(=O)=O)C2)n1 (configuration not stated) | -0.16 | -20 |
| Cc1ccc(CNCc2ccc(-n3nc(C)cc3C)nc2)cc1 | 1.23 | 22.8 |
| CCc1n[nH]c(C2CN(C(=O)c3cnns3)CCO2)n1 (configuration not stated) | -0.228 | 10.8 |
| CC(Cn1cccn1)NC(=O)CCc1ccc(S(N)(=O)=O)cc1 (configuration not stated) | -2.91 | 11.3 |
| CN(CC(=O)N1CCC(C(O)c2ccccc2)CC1)c1cnccn1 (configuration not stated) | -0.321 | -9.59 |
| CC1CN(Cc2nccn2C)CCN1c1ccc2nncn2n1 (configuration not stated) | -6.07 | -28.7 |
| O=C(c1ccno1)N1CCC2(CC1)C(=O)N(CC1CC1)c1ccccc12 | -0.569 | -1.25 |
| CC(=O)N1CCc2c(nc(-c3ccccn3)nc2N(C)CC(O)CO)C1 (configuration not stated) | -6.34 | 26.6 |
| Cc1ccccc1C(=O)CN1C(=O)c2ccccc2CS1(=O)=O | 0.881 | -11.1 |
| Cc1ncsc1CN1C[C@H](C(=O)N2CCCO2)[C@@H]2CCO[C@@H]2C1 | -1.48 | -4.78 |
| CC(NC(=O)N(C)Cc1ccsc1)c1ccc2c(c1)OCO2 (configuration not stated) | 1.79 | 28.8 |
| CC(C)c1nn(C)c(N(C)C)c1CNCCC(=O)N(C)C | -4.3 | 10.1 |
| CCn1cc(CN2C[C@@H]3CCCN3C[C@@H]2CCSC)c(C)n1 | -0.662 | 5.06 |
| Fc1cccc(-n2ccc(CN3CCCCC3Cn3cncn3)n2)c1 (configuration not stated) | -3.17 | 17.2 |
| CCS(=O)(=O)N1C[C@H]2CN(Cc3cccnc3)C(=O)[C@H]2C1 | 3.48 | -32.6 |
| Cc1cnn(C2CCCN(C(=O)c3ccn(C)c(=O)c3)C2)c1 (configuration not stated) | -2.74 | 22 |
| CC(C)Sc1nnc(CCNC(=O)OC(C)(C)C)o1 | -0.987 | -76.8 |
| NC(=O)c1cc(C2CCCN(C(=O)CCc3cscn3)C2)n[nH]1 (configuration not stated) | -4.07 | -14.1 |

| SMILES | Percent Effect [1] [%] | Percent Effect [2] [%] |
| --- | --- | --- |
| Cc1ccc(N2CC[C@H](OCC3CC3)[C@@H]2Cc2cnn(C)c2)nn1 | 2.69 | -6.34 |
| CCC1CN(CCC(=O)N(C)C)CCN1CCOC (configuration not stated) | 2.89 | 22.5 |
| Cc1ccc(OCC(=O)NCc2ccccc2F)nc1 | -0.524 | -8.96 |
| O=C(c1cccn1Cc1cccs1)N1CCN(C2CC2)CC1 | -1.4 | -1.86 |
| CC(NC(=O)NCCOc1ccc(F)c(F)c1)c1nncn1C (configuration not stated) | -4.5 | 27.5 |
| CCCNC(=O)NCc1cccnc1OC | -6.48 | -26.6 |
| COCCNC(=O)[C@H]1C[C@@H]2CCN(c3nncs3)C[C@H]2O1 | 1.82 | -18.8 |
| O=C(CSc1ccccc1Cl)NS(=O)(=O)c1ccc2c(c1)OCCO2 | -8.39 | -0.0514 |
| CCn1nc2c(cc1=O)CN(CC(=O)Nc1nc(C)c(C)s1)CC2 | 3.7 | -30.8 |
| CCN(CC)C(CNS(=O)(=O)c1ccc(C(=O)NC)cc1)c1ccco1 (configuration not stated) | -2.1 | -17.4 |
| Cc1cnn(CC2CCCN2C(=O)CCc2ccsc2)c1 (configuration not stated) | -3.37 | 14.6 |
| Cn1cccc1C(=O)N1CCC2(CC1)CN(c1ccccn1)CCO2 | 7.46 | -7.72 |
| O=C(NCc1ccc(-c2ccn[nH]2)cc1)N1CCC(N2CCCC2)C1 (configuration not stated) | -3.65 | 9.65 |
| Cc1ccoc1C(=O)N1CC[C@H]2O[C@@H](C)C[C@H]2C1 | -2.48 | -17.1 |
| COc1ccccc1OCC(=O)Nc1ncccc1OC(F)F | 3.04 | -12 |
| c1ccc(-c2noc(CNC3CCc4ncnn4C3)n2)nc1 (configuration not stated) | 0.903 | 16.9 |
| Cc1nc(-c2ccsc2)ccc1C(=O)NCCC(=O)N1CCCC1 | 0.0333 | -18.4 |
| Cn1cnc2c1C(COCC1CCOCC1)CN(C1CCOCC1)C2 (configuration not stated) | 3.46 | -20.2 |
| Cc1ccccc1CNC(=O)Cc1c(C)nc2cc(=O)[nH]n2c1C | -0.856 | 17.8 |
| CC(c1nc(C2CC2)no1)N1CCN(Cc2ccsc2)CC1 (configuration not stated) | -4.63 | -11.4 |
| Cn1c(CC2CCS(=O)(=O)C2)nnc1SCCOc1ccccc1F (configuration not stated) | 2.75 | -10.2 |
| Cc1cc(=O)n(CC(=O)NCCC(C)C)c(-c2cccc(Cl)c2)n1 | 12.2 | -9.6 |
| O=C(CCN1CCCC1C1CCCCC1)N1CCc2sccc2C1 (configuration not stated) | 2.02 | 8.04 |
| Cc1cnc(NC(=O)N2CCCC2)s1 | 1.37 | 1.43 |
| Cc1nc(C)n(CC2CCCN2Cc2nc(N)c3ccccc3n2)n1 (configuration not stated) | -1.84 | -29.4 |
| CCc1nnc2n1CCN(C(=O)c1ccc3[nH]cnc3c1)C2 | -2.2 | -13.3 |

| SMILES | Percent Effect [1] [%] | Percent Effect [2] [%] |
| --- | --- | --- |
| COc1ccc(N2CCC(C(=O)/N=c3/[nH]ccs3)CC2)nn1 | -0.842 | -7.73 |
| c1coc(-c2noc(CN3CCCC(Cn4cncn4)C3)n2)c1 (configuration not stated) | -6.28 | -10.4 |
| CCOC(=O)CCC(=O)N1CCC(Oc2ccc(C(F)(F)F)cn2)CC1 | -1.91 | 12.6 |
| Cc1ccc(CC(=O)N(C)CC2(O)CCN(c3ccccn3)C2)s1 (configuration not stated) | 5.23 | -0.365 |
| CSc1ncccc1C(=O)N1CCC(c2nc3c(C)cccc3[nH]2)CC1 | 3.63 | -17.2 |
| CCC(CC)NC(=O)Cn1nc(C)nc1-c1ccccc1 | -2.19 | 23 |
| CC(=O)N1CCC(CN2CCN(Cc3nccn3C)C(C)C2)CC1 (configuration not stated) | 7.78 | 18.6 |
| CCn1nc(C)c(CCNC(=O)C2CCCN(C(=O)N(C)C)C2)c1C (configuration not stated) | -4.2 | 14.2 |
| Cc1cc(C(=O)N2C[C@@H]3COC[C@]3(COCc3cccnc3)C2)no1 | 0.918 | -6.54 |
| CCS(=O)(=O)N1CC[C@H](OC)[C@@H]1Cc1ccncc1 | -2.52 | -2.84 |
| CC1Cc2ccccc2N1Cc1occc1C(=O)OCC(N)=O (configuration not stated) | -3.97 | -1.38 |
| Cc1ccc2cc(CNCCCN3CCOCC3)c(=O)[nH]c2c1 | -2.01 | -12.7 |
| CCN(c1ccc(C(=O)NCCCN2CCOCC2)cc1)S(=O)(=O)CC | 4.46 | -48.2 |
| Cc1ccc(NC(=O)NCCCc2n[nH]c(N)c2C#N)cc1 | 1.26 | -18.4 |
| CC(C)(C)NC(=O)C1CSCN1S(=O)(=O)c1ccc(F)cc1 (configuration not stated) | 5.02 | 1.58 |
| CC1CCN(S(=O)(=O)NCC2CCOc3ccccc3C2)CC1 (configuration not stated) | 0.0297 | 5.97 |
| c1csc(CN2C[C@@H]3OCCN(CC4CCCO4)[C@@H]3C2)c1 (some centres not stated) | -2.14 | 7.71 |
| CCn1ncnc1C(C)NC(=O)C1CCN(C(C)C)CC1 (configuration not stated) | 3.06 | -16.7 |
| Cc1nc(CCNC(=O)NCc2ccc(N(C)C)nc2)cs1 | -1.75 | 6.63 |
| C1CC(NCc2nc(C3CC3)no2)CN(Cc2noc(C3CC3)n2)C1 (configuration not stated) | -2.94 | 13.3 |
| COc1ccc(CN(C)C(=O)NCc2c(C)cc(C)[nH]c2=O)cc1 | 0.281 | 31.7 |
| CNC(=O)C1CCN(C(=O)CCn2cccn2)CC1 | 6.32 | 26 |
| Cc1ccc(F)cc1NC(=O)NCC(C)N1CCOCC1 (configuration not stated) | -1.14 | -35 |
| COc1ccc(CN(C)CC2(O)CCN(C(=O)c3cccn3C)C2)cc1 (configuration not stated) | 2.04 | -5.84 |
| COc1ccccc1CC(=O)N1CCC(NCc2cc[nH]c2)CC1 | -2.74 | -11.8 |
| CCOc1ccc(Cl)c(C(=O)N2CCN(c3cnccn3)CC2)n1 | -1.79 | -46.8 |

| SMILES | Percent Effect [1] [%] | Percent Effect [2] [%] |
| --- | --- | --- |
| Cc1cc(CN(C)C(=O)NC2CCN(Cc3ccccc3)C2)no1 (configuration not stated) | 2.94 | -10.9 |
| COCCOCC(=O)Nc1ccc(C)cc1F | -1.8 | 2.25 |
| c1cnnc(NCC2CN(Cc3cccc4c3OCCO4)CCO2)c1 (configuration not stated) | -1.18 | -1.74 |
| CN(CCN1CCCCC1)C(=O)c1cc(CN2CCOCC2)on1 | 5.72 | -1.02 |
| Cn1cc(N2CC3(CCN(S(=O)(=O)C4CC4)C3)CC2=O)cn1 (configuration not stated) | -0.32 | -17.6 |
| COCC(=O)N1CC[C@@H](O)[C@@H]1Cc1ccccc1 | 4.62 | 3.46 |
| O=C(COc1coc(CN2CCOCC2)cc1=O)c1ccc(Cl)cc1 | 4.37 | -57.8 |
| CCCC(C)C(=O)NCc1cn2cc(Br)ccc2n1 (configuration not stated) | 1.41 | -63.8 |
| O=C(Nc1cccnc1)[C@H]1C[C@@H]2CCN(c3nncs3)C[C@H]2O1 | -3.84 | -14 |
| c1ccc(NCc2cn3c(n2)CN(Cc2cccnc2)CC3)nc1 | -1.64 | -39.5 |
| O=C(Nc1ccc(F)c(Br)c1)N1CCCC1 | 4.74 | -23.1 |
| CCn1ccnc1CN1CCCN(C(=O)c2cccn2C)CC1 | -3.17 | 5.64 |
| CCn1cc(CNC2CC(=O)N(CCc3cccc(Cl)c3)C2)cn1 (configuration not stated) | -2.05 | -2.75 |
| CCn1cnnc1C1CCN(C(=O)c2cc3c(s2)CCC3)CC1 | -5.31 | -11.1 |
| COc1ccc(-c2noc(CNC(C)Cn3cccn3)n2)c(OC)c1 (configuration not stated) | -1.71 | -8.56 |
| CC(C)N1CCC(Cc2cnc(-c3cccc(C(=O)O)c3)cn2)C1 (configuration not stated) | -5.2 | 16 |
| Cc1nc(C)n(C2CCCN(C(=O)c3cc4ccccc4n3C)C2)n1 (configuration not stated) | -0.634 | 15 |
| COCC1CC2(CCN(C(=O)c3ccc(OC)c(Cl)c3)CC2)CO1 (configuration not stated) | 0.918 | -4.71 |
| Cc1cnn(CC2CCCCN2Cc2nc(N)c3ccccc3n2)c1 (configuration not stated) | -5.71 | -7.68 |
| CNC(=O)c1ccc(CN2CCC(N(C)Cc3noc(C)n3)C2)cc1 (configuration not stated) | -0.577 | 7.96 |
| O=C1CC2(CCN(CC3CC3)C2)CN1c1cccc(F)c1 (configuration not stated) | 0.607 | -32.8 |
| Cc1nc(N(C)C)nc2c1COCC21CCN(C(=O)NC(C)C)C1 (configuration not stated) | 2.63 | -1.42 |
| O=C(CN1CCN(CC(O)C2CC2)CC1)NCc1ccc(F)cc1 (configuration not stated) | -0.889 | -4.46 |

— ChEMBL document CHEMBL3988442, “University of Dundee, Small-Polar-MMV Screening Library” (2021)
